Assay results as given in the supplement of paper PMC11732987, “Enantioselective OTUD7B fragment discovery through chemoproteomics screening and high-throughput optimisation” (Communications Chemistry, 2025).

Legend:
Assay in all cases: log2 ratio of Biotin-Ahx-Ub-VS probe labelling (fragment/DMSO); higher = less target engagement (more negative = stronger competition), active = hit call of the paper (q ≤ 0.05, log2 ratio ≤ -1)
Conditions in all cases: compound concentration: 200 uM; treatment time: 3 h
[1] = biological target: T1, USP42 (UniProt Q9H9J4)
T1 sequence (whole entry): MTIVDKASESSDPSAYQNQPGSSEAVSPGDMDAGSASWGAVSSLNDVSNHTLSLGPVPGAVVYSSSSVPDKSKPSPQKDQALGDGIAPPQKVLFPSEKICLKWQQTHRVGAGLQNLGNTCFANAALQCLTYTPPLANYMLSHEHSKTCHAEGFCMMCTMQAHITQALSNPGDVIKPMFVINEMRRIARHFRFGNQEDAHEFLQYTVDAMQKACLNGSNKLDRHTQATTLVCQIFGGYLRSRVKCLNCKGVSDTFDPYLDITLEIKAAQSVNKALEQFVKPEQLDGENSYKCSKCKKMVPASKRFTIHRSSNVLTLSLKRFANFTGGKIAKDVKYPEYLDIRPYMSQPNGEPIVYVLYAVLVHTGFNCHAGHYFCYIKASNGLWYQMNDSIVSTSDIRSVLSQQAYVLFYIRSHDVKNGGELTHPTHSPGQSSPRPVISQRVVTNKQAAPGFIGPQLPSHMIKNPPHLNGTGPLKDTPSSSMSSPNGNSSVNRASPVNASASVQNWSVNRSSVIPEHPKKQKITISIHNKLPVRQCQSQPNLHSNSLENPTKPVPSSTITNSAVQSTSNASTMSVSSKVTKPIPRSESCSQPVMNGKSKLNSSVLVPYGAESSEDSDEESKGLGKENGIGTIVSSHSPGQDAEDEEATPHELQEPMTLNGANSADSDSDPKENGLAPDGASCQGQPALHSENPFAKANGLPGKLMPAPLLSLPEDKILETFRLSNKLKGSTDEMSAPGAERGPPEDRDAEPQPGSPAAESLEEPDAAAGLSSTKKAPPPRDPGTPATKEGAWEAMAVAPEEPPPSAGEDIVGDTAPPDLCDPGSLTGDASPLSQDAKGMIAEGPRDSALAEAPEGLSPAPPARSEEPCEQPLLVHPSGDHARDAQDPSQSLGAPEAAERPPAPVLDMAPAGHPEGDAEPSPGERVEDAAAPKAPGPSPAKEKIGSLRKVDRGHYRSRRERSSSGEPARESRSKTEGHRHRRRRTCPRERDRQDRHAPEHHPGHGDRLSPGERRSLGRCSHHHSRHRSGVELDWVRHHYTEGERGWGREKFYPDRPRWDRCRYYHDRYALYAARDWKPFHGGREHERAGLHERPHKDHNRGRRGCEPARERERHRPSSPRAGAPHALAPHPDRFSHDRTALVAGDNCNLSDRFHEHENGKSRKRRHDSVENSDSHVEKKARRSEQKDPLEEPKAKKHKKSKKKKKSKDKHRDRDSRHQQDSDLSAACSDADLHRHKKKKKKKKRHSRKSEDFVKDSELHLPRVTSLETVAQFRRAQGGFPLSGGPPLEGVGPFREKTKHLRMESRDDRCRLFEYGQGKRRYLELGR
How it was run: (§1)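 HEK293T lysate in Tris/CHAPS/IGEPAL buffer with protease inhibitors (495 µg per sample) was given fragment at 200 µM or vehicle for 3 h, in triplicate. It then received Biotin-Ahx-Ub-VS at 0.5 µM final for 1 h. Labelled DUBs were NeutrAvidin-enriched, digested with LysC and trypsin, and run by diaPASEF LC-MS/MS. Values are average log2 fragment/vehicle ratios by unpaired t-test on global-median-normalised Spectronaut quantities of proteins with ≥2 unique peptides.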

[2] = biological target: USP46 (UniProt P62068)
How it was run: as §1

[3] = biological target: T2, USP47 (UniProt Q96K76)
T2 sequence (whole entry): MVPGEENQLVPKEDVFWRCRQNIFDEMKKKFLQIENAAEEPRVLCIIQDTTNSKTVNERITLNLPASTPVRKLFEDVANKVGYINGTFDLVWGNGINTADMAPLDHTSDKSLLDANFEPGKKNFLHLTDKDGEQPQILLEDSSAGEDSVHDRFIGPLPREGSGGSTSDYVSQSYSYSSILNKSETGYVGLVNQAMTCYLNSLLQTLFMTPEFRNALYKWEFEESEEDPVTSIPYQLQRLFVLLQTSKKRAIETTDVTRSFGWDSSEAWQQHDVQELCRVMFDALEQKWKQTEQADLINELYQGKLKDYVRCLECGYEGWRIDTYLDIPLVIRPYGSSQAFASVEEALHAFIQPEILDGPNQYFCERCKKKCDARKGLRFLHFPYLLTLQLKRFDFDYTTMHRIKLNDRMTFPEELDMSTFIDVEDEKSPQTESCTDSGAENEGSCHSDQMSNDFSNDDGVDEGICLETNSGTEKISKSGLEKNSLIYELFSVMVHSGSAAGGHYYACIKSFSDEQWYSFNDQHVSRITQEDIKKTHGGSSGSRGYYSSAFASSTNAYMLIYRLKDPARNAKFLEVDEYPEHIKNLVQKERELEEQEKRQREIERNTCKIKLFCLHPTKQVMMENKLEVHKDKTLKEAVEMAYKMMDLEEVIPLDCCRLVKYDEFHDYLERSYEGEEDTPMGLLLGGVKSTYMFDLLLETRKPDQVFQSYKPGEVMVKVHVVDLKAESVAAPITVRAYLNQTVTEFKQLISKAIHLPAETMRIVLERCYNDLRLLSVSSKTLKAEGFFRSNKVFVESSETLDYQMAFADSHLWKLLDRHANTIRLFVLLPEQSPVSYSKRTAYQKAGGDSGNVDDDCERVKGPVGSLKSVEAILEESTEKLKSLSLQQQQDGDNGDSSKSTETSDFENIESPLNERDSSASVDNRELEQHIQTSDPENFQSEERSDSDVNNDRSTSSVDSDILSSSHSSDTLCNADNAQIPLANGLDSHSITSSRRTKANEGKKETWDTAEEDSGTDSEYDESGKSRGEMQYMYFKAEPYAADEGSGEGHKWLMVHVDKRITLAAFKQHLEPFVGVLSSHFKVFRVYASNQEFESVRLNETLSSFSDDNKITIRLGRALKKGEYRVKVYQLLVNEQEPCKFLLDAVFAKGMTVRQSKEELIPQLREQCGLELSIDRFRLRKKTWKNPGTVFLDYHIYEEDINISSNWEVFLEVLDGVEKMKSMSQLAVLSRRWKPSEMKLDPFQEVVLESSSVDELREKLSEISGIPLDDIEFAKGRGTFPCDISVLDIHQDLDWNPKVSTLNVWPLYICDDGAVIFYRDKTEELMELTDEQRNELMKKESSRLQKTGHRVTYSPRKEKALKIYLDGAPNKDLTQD
How it was run: as §1

[4] = biological target: T3, USP48 (UniProt Q86UV5)
T3 sequence (whole entry): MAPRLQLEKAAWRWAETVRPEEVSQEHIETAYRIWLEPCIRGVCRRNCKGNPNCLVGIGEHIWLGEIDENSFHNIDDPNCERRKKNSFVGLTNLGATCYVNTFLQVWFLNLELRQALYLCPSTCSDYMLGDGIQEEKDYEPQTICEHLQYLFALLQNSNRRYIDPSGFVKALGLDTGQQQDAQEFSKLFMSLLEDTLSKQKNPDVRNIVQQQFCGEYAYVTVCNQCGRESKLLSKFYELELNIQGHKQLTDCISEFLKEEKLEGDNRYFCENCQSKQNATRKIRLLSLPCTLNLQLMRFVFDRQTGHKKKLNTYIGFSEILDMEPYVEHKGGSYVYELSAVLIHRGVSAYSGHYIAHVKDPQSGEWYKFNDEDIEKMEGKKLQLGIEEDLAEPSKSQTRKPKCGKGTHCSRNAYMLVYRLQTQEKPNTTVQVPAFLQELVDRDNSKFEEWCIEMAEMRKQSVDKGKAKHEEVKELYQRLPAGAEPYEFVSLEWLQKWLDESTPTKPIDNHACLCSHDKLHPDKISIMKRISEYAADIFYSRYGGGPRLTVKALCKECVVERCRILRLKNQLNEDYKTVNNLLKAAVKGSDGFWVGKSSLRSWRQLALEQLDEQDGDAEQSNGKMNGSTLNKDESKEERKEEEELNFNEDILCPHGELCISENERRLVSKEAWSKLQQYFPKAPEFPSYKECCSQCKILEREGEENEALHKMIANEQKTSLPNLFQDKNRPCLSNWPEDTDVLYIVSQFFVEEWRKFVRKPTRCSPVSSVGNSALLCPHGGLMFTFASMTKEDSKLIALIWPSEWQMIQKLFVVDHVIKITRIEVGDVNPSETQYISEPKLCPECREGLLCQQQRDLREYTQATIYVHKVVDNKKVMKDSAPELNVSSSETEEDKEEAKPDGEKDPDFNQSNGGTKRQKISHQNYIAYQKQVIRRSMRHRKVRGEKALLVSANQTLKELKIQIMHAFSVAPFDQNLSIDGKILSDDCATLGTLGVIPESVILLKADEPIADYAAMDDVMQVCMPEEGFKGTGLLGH
How it was run: as §1

[5] = biological target: T4, USP5 (UniProt P45974)
T4 sequence (whole entry): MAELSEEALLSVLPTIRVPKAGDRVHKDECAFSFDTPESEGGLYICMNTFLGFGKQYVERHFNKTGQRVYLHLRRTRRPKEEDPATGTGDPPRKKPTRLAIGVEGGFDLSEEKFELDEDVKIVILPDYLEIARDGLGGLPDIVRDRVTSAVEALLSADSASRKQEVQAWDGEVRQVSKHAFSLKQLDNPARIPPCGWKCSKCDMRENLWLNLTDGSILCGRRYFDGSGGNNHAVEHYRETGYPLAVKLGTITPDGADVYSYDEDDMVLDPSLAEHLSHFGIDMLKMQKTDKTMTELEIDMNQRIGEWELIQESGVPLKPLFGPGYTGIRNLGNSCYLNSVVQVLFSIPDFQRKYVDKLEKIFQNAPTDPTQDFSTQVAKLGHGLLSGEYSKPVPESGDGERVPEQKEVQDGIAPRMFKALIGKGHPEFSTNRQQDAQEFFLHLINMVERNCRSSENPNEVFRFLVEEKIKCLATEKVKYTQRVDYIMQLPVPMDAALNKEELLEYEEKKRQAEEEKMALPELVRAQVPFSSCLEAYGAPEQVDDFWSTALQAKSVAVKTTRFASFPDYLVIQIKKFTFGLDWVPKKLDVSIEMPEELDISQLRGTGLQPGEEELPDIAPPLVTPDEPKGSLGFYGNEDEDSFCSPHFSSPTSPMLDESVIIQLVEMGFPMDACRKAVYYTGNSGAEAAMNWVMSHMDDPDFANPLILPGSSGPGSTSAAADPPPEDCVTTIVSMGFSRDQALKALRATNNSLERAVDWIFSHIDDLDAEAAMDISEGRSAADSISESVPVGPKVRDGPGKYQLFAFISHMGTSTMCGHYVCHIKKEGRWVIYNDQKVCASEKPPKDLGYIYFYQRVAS
How it was run: as §1

[6] = biological target: USP54 (UniProt Q70EL1)
How it was run: as §1

[7] = biological target: USP7 (UniProt Q93009)
How it was run: as §1

[8] = biological target: T5, USP8 (UniProt P40818)
T5 sequence (whole entry): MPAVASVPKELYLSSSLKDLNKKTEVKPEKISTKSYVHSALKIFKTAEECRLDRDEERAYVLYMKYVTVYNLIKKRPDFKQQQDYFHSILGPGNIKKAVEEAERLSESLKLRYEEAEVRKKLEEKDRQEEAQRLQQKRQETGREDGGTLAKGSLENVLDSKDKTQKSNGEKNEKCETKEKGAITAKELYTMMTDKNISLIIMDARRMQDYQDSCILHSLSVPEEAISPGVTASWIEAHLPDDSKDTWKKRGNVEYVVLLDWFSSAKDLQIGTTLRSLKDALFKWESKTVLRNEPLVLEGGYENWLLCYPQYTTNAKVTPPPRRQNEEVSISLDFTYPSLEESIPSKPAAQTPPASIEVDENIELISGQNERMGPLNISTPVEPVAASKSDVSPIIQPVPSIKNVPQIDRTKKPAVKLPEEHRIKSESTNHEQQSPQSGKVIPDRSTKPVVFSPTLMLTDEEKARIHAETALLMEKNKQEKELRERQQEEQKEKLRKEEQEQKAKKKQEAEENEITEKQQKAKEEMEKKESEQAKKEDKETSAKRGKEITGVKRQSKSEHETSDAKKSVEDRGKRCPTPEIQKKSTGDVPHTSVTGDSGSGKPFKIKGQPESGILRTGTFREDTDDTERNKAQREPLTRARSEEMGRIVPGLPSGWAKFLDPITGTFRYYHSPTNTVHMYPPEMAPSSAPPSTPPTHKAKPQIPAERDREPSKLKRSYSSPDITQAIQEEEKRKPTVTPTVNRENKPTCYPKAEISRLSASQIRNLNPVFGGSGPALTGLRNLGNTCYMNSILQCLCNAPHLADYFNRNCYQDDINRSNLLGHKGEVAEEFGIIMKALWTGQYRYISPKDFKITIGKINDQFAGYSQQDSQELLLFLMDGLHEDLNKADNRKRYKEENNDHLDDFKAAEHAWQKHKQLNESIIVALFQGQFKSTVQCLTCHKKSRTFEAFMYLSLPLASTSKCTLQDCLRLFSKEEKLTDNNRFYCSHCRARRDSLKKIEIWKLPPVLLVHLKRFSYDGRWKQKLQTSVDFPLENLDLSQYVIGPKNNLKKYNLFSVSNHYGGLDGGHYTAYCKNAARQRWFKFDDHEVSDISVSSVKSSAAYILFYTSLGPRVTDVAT
How it was run: as §1

[9] = biological target: USP9X (UniProt Q93008)
How it was run: as §1

[10] = biological target: UniProt O00487
How it was run: as §1

Measured: log2 ratio of Biotin-Ahx-Ub-VS probe labelling

Sequence of USP7 (Q93009 whole entry, looked up): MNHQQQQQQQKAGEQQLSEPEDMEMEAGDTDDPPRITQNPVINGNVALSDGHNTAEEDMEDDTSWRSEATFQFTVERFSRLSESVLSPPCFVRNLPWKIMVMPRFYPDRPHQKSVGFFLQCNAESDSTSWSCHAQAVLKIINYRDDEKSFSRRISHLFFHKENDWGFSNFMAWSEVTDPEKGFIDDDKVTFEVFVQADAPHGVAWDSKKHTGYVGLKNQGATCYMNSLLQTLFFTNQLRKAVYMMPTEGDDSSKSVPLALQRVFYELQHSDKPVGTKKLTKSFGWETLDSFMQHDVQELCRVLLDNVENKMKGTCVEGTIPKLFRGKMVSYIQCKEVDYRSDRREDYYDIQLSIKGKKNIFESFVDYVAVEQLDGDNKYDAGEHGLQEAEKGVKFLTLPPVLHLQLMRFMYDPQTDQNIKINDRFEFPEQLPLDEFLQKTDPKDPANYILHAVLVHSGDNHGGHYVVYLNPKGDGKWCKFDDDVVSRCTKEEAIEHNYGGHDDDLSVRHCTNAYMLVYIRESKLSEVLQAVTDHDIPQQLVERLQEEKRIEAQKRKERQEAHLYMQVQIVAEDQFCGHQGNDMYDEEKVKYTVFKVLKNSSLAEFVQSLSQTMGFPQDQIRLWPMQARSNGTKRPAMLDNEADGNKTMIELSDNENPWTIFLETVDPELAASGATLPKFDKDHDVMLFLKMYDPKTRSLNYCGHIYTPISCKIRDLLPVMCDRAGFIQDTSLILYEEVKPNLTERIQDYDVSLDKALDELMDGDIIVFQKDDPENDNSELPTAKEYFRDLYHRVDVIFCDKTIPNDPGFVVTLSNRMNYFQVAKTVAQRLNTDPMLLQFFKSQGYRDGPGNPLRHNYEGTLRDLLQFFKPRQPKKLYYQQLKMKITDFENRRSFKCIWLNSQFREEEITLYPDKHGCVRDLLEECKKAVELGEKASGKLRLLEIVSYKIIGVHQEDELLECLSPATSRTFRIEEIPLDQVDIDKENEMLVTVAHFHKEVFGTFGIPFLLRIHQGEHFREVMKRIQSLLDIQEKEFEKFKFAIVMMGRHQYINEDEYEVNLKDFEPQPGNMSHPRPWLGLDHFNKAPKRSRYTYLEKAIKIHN
Sequence of UniProt O00487 (O00487 whole entry): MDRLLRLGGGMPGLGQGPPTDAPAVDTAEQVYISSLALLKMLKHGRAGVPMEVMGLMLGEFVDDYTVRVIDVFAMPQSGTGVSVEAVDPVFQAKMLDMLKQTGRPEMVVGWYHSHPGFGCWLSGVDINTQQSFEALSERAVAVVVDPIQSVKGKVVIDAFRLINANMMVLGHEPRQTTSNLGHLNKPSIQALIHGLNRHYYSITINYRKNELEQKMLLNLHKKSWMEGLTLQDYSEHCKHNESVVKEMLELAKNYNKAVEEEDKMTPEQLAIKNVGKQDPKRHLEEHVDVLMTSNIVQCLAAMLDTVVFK
Sequence of USP54 (Q70EL1 whole entry): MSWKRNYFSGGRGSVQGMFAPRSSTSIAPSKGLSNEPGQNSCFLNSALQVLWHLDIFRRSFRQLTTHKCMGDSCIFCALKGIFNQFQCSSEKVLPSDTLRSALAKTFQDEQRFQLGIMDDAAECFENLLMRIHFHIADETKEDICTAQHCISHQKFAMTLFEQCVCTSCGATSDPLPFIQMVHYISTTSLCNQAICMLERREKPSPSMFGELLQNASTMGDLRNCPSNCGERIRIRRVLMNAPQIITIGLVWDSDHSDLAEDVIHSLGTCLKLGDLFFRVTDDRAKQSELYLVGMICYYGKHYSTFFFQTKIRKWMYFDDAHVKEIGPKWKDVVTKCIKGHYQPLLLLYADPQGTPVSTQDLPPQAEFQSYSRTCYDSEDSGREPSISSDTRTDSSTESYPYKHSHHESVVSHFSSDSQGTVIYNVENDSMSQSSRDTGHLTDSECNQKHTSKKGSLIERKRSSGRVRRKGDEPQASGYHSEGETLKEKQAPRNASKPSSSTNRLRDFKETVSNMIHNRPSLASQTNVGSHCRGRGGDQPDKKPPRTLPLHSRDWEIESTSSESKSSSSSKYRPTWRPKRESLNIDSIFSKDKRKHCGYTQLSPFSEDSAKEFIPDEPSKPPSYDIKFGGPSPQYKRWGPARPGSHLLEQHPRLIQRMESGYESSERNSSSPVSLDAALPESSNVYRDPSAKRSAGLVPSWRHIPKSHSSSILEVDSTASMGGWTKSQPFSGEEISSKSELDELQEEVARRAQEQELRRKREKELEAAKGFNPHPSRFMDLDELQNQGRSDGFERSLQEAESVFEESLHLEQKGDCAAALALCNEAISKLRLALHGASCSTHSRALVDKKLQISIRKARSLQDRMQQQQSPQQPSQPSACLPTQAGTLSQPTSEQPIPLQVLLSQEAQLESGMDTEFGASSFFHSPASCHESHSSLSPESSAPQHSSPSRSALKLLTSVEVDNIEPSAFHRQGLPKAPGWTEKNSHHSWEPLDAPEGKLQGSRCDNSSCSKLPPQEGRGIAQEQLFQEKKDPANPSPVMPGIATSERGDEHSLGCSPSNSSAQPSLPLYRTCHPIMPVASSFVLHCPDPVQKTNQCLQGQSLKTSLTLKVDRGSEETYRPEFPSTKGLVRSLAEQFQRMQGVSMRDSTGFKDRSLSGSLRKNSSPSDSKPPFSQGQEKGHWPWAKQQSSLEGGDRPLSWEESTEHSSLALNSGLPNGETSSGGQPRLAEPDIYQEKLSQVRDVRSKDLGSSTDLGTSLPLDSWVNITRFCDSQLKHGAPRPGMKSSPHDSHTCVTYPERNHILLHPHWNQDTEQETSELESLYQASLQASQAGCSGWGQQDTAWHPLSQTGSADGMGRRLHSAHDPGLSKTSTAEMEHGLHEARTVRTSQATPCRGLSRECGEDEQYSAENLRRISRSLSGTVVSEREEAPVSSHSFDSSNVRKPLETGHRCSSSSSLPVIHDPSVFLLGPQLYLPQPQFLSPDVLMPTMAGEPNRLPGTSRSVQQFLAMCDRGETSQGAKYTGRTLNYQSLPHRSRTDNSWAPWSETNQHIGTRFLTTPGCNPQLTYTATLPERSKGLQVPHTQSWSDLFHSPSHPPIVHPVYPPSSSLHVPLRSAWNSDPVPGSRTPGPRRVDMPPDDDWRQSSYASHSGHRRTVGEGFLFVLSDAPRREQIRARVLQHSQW
Sequence of USP46 (P62068 whole entry): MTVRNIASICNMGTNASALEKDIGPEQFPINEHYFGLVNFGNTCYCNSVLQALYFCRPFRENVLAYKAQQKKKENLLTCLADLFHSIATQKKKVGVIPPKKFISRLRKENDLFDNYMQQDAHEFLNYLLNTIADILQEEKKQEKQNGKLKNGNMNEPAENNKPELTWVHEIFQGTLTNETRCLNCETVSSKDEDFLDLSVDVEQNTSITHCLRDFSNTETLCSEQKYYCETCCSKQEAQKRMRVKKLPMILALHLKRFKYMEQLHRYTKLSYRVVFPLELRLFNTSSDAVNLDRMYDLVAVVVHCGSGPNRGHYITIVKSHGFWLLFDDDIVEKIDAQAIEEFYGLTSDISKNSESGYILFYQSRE

Cc1ccc(C(=O)NCCNC(=O)CCl)cc1
inactive: [1] -0.216 | [2] 0.0112 | [3] -0.158 | [4] -0.318 | [5] -0.123 | [6] 0.576 | [7] -0.262 | [8] -0.271 | [9] -0.316 | [10] -0.0816
